Source: PubChem BioAssay (several laboratories)
Sampled rows, rich in hits. Any-hit rate of the full collection: about 3.3%.
MITF TRPM1 HTS – increases MITF-driven TRPM1 promoter luciferase signal; 300,000 compounds, 0.75% hits; AID 588334; SK-MEL-5 TRPM1-promoter luciferase, 24 h; % of positive control, neutral wells = 0; activation, % at 12.5 µM;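 active = mean activation of at least 80% with every replicate also reaching 80%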
Statin myotox sup – protects C2C12 myotubes from simvastatin toxicity. ATP luminescence, 48 h; scaled: DMSO 0, geranylgeraniol control 100. rescue of ATP level, % at 7.49 µM. 330,000 compounds, 0.78% hits. AID 602340;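 active = mean ATP rescue above about 67%, or every replicate alone reaching that limit, limit read from the data, passing the limit was not always enough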;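 note: myotubes were challenged with 10 µM simvastatin during compound exposure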
Wnt bcat act – Wnt/beta-catenin pathway activation; Wnt/beta-catenin reporter cell assay, activator, plate reader; AID 743398; activation, % at 9.35 µM; 300,000 compounds, 1.2% hits; in the data active = activation above about 30%, passing the limit was not always enough
esBAF inh – blocks esBAF chromatin remodeling in mouse ES cells; Bmi1-luciferase knock-in reporter, 24 h; 100% = twice the neutral-well signal; reporter increase, % at 12.5 µM; 350,000 compounds, 2% hits; AID 602393; in the data active = activation above about 40%;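 note: a rise in the Bmi1 reporter signal indicates esBAF inhibition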
FXN GAA850 act – increases GAA850 frataxin promoter reporter activity; HEK293 lucGAA850 FXN promoter luciferase reporter, 24 h; percent of 10 µM SAHA response; 360,000 compounds, 0.56% hits; activation, % at 6 µM; AID 540364;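 active = activation above the average of all compounds screened plus 3 SD, cutoff fixed separately per campaign, cut at about 7.5% in these data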
A number is an active result.

What do the screens show for `Cc1cc(C)c(NC(=O)Cn2nnc(C(=O)NCc3ccc4c(c3)OCO4)c2N)c(C)c1`?
MITF TRPM1 HTS: inactive; Statin myotox sup: 92; esBAF inh: inactive; FXN GAA850 act: inactive

What do the screens show for `CCCCCc1ccc(-c2ccc(OC)cc2)nc1`?
MITF TRPM1 HTS: 97; Statin myotox sup: inactive; Wnt bcat act: inactive; esBAF inh: 98; FXN GAA850 act: inactive

What do the screens show for `Cn1c(SCC(=O)NCc2cccs2)nnc1-c1cccs1`?
MITF TRPM1 HTS: inactive; Wnt bcat act: inactive; FXN GAA850 act: inactive

How did Cc1ccc(S(=O)(=O)NNC(=O)c2ccccc2-n2cccc2)cc1 do in these assays?
MITF TRPM1 HTS: inactive; Statin myotox sup: inactive; Wnt bcat act: inactive; esBAF inh: inactive; FXN GAA850 act: inactive

What do the screens show for `COc1ccc(C2=NNC(c3cccs3)=Nc3ccc(OC)cc32)cc1`?
MITF TRPM1 HTS: inactive; Statin myotox sup: inactive; esBAF inh: 64.3; FXN GAA850 act: inactive

Results for O=C(CSc1nc2ccc(Cl)cc2[nH]1)c1cccs1 ?
MITF TRPM1 HTS: inactive; Statin myotox sup: inactive; Wnt bcat act: 37; esBAF inh: inconclusive; FXN GAA850 act: inactive

What do the screens show for `COC(=O)C[C@@H]1C=C[C@H](NS(=O)(=O)c2ccccc2F)[C@H](CO)O1`?
Statin myotox sup: inactive; esBAF inh: inactive

What do the screens show for `O=C(Cc1ccncc1)N1CC[C@@H]2[C@H]1c1cc(-c3cccc(F)c3)ccc1N[C@@H]2CO`?
Statin myotox sup: inactive; esBAF inh: inactive

What do the screens show for `CCOc1ccc2oc(C(=O)Nc3cc(C)ccn3)c(C)c2c1`?
MITF TRPM1 HTS: inconclusive; Statin myotox sup: inactive; Wnt bcat act: 42; esBAF inh: inactive; FXN GAA850 act: inactive

Results for C[C@@H]1CCCCO[C@H](CN(C)Cc2ccc(C(F)(F)F)cc2)[C@H](C)CN([C@H](C)CO)C(=O)c2cc(NC(=O)C3CCCCC3)ccc2O1 ?
esBAF inh: inactive

Results for COc1ccc(-c2csc(NC(=O)C3=COCCO3)n2)cc1OC ?
MITF TRPM1 HTS: inactive; Statin myotox sup: inactive; Wnt bcat act: 35; esBAF inh: 66; FXN GAA850 act: inactive

What do the screens show for `COc1ccc(C(c2c(O)ccc3ccccc23)N2CCOCC2)c(OC)c1` (configuration not stated)?
Wnt bcat act: 76; FXN GAA850 act: inactive

What do the screens show for `CCOC(=O)c1c(-c2ccc(C)cc2)csc1NC(=O)c1cc2ccccc2oc1=O`?
MITF TRPM1 HTS: inactive; Statin myotox sup: inactive; Wnt bcat act: inactive; esBAF inh: 49; FXN GAA850 act: inactive

How did O=[N+]([O-])c1ccc(Cl)cc1Sc1nc2ccccc2o1 do in these assays?
MITF TRPM1 HTS: inactive; Statin myotox sup: inactive; Wnt bcat act: inactive; esBAF inh: inactive; FXN GAA850 act: inactive

How did O=C(Nc1ncn[nH]1)c1c(Cl)ccc(Cl)c1Cl do in these assays?
MITF TRPM1 HTS: inactive; Statin myotox sup: 153; esBAF inh: inactive; FXN GAA850 act: inactive

How did Cc1ccc(CC2CC(=O)N(CCc3ccc4c(c3)OCO4)C2=O)cc1 (configuration not stated) do in these assays?
MITF TRPM1 HTS: inactive; Statin myotox sup: 147; Wnt bcat act: inactive; esBAF inh: inactive; FXN GAA850 act: inactive

How did C[C@@H]1CN([C@@H](C)CO)C(=O)c2cc(-c3ccncc3)cnc2O[C@H]1CN(C)C(=O)C1CCC1 do in these assays?
Statin myotox sup: inactive

Results for Cc1nnc(SCc2c(Cl)cccc2Cl)s1 ?
MITF TRPM1 HTS: inactive; Wnt bcat act: inactive; esBAF inh: 55; FXN GAA850 act: inactive

Results for CCOc1ccc(CSC(CC(=O)O)C(=O)O)cc1 (configuration not stated) ?
MITF TRPM1 HTS: inactive; Statin myotox sup: 103; Wnt bcat act: inactive; esBAF inh: inactive; FXN GAA850 act: inactive

How did O=C(Nc1ccccc1)Nc1ccc2c(c1)[C@H]1C[C@H](CC(=O)N3CCOCC3)O[C@@H](CO)[C@H]1O2 do in these assays?
Statin myotox sup: inactive; esBAF inh: inactive

What do the screens show for `CC(=O)Oc1ccc(Oc2ccc(-c3noc(C)n3)cc2)cc1`?
Statin myotox sup: inactive; Wnt bcat act: 48; esBAF inh: inactive; FXN GAA850 act: inactive

What do the screens show for `CC(=O)N1c2ccc(S(=O)(=O)NCCC(=O)NCc3ccc(F)cc3)cc2CC1C` (configuration not stated)?
MITF TRPM1 HTS: inactive; Statin myotox sup: 86.5; Wnt bcat act: inactive; esBAF inh: inactive; FXN GAA850 act: inactive

What do the screens show for `Nc1ccccc1-c1nc2ccccc2[nH]1`?
MITF TRPM1 HTS: inactive; Statin myotox sup: inactive; Wnt bcat act: 55; esBAF inh: inactive; FXN GAA850 act: inactive

What do the screens show for `COc1ccccc1C#Cc1ccc2c(c1)[C@H]1[C@H](CCN1C(=O)c1ccncc1)[C@H](CO)N2`?
Statin myotox sup: inactive; esBAF inh: inactive

Results for C[C@@H]1CCCCO[C@@H](CN(C)C(=O)Nc2ccc3c(c2)OCO3)[C@H](C)CN([C@H](C)CO)C(=O)c2cc(NC(=O)Nc3ccccc3)ccc2O1 ?
esBAF inh: inactive

How did NC(=O)NC(=O)COC(=O)c1ccc2noc(-c3ccccc3)c2c1 do in these assays?
MITF TRPM1 HTS: inactive; Statin myotox sup: inactive; Wnt bcat act: inactive; esBAF inh: 68; FXN GAA850 act: inactive

What do the screens show for `COc1ccc(NC(=O)Nc2ccc3c(c2)C(=O)N([C@@H](C)CO)C[C@H](C)[C@@H](CN(C)S(=O)(=O)c2cn(C)cn2)OCCCC[C@H](C)O3)cc1`?
esBAF inh: inactive

What do the screens show for `O=C(CCN1C(=O)C2CCCCC2C1=O)Nc1nc2ccc(F)cc2s1` (configuration not stated)?
MITF TRPM1 HTS: inactive; Statin myotox sup: inactive; Wnt bcat act: inconclusive; esBAF inh: inactive; FXN GAA850 act: inactive

How did COc1ccc(NC(=O)c2ccc(OCC3CCCO3)cc2)cc1Cl (configuration not stated) do in these assays?
MITF TRPM1 HTS: inactive; Statin myotox sup: inactive; Wnt bcat act: inactive; esBAF inh: 42; FXN GAA850 act: inactive

How did Nc1cc(-c2ccc(Cl)cc2)nn1S(=O)(=O)c1ccc(Cl)cc1 do in these assays?
MITF TRPM1 HTS: inactive; Wnt bcat act: inactive; esBAF inh: inactive; FXN GAA850 act: inactive

Results for CC(=O)Nc1c(O)nc(SCC(=O)Nc2ccc(C(C)=O)cc2)[nH]c1=O ?
MITF TRPM1 HTS: inactive; Statin myotox sup: inactive; Wnt bcat act: inactive; esBAF inh: 75.5; FXN GAA850 act: inactive

Results for CCCCCSc1nnc(-c2cc(Br)ccc2N)c(=O)[nH]1 ?
Statin myotox sup: inactive; Wnt bcat act: inactive; esBAF inh: inactive; FXN GAA850 act: inactive

How did COc1ccccc1C(=O)NC(=O)Nc1cccc(Cl)c1 do in these assays?
MITF TRPM1 HTS: inactive; Statin myotox sup: inactive; Wnt bcat act: 43; esBAF inh: inactive; FXN GAA850 act: inactive

How did CS(=O)(=O)N1CCSC1c1ccc(Br)cc1 (configuration not stated) do in these assays?
MITF TRPM1 HTS: inactive; Statin myotox sup: inactive; Wnt bcat act: inactive; esBAF inh: inactive; FXN GAA850 act: inactive

What do the screens show for `Cc1nc(NCc2ccco2)c2c(C)c(C)sc2n1`?
MITF TRPM1 HTS: inactive; Statin myotox sup: inconclusive; esBAF inh: inactive; FXN GAA850 act: inactive

Results for CC(=O)c1cccc(NC(=S)NC(=O)c2ccc(Cl)cc2)c1 ?
MITF TRPM1 HTS: 97; Wnt bcat act: inactive; FXN GAA850 act: inactive
